Bioassay records as filed in PubChem.
TRPM1 prom inh: inhibitors of MITF-dependent TRPM1 promoter reporter, primary screen, cell-based, SK-MEL-5, single point, luciferase | SK-MEL-5 TRPM1 promoter luciferase, 24 h | inhibition, % at 12.5 µM | actives 0.83% (n = 330,000) | AID 488899, 2010;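 active = mean inhibition across replicates of 60% or more, whatever share of single replicates reaches that level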
Peg3 prom inh-1: Peg3 promoter-driven luciferase inhibitors, primary screen, cell-based, HeLa, luciferase luminescence. HeLa PEG-Prom luciferase reporter, overnight. inhibition, % at 20 µM. actives 1.7% (n = 360,000). AID 588405, 2011;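 active = inhibition of at least 50% at 20 µM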
ABHD5 PLIN5 PPI: ABHD5-PLIN5 interaction inhibitors, primary screen, cell lysate, split luciferase complementation, luminescence. actives 0.78% (n = 360,000). inhibition, % at 4 µM. Perilipin-5 (Homo sapiens) + 1-acylglycerol-3-phosphate O-acyltransferase ABHD5 (Homo …. Split G. princeps luciferase complementation, 4 h;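 active = inhibition above the mean inhibition across every tested compound plus 3 SD, cut at about 22% in these data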;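 note: 0% = DMSO only wells and the 100% control is not disclosed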
HIF-2a block: HIF-2a reporter inhibitors, primary screen, luminescence, 786-0 RCC cells. inhibition, % at 18.8 µM. AID 624352, 2012. actives 0.72% (n = 360,000). 786-0 RCC cells HIF-2a reporter, luciferase luminescence, overnight;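 active = inhibition of the luminescence signal of 40% or more relative to plate controls, in a single-dose primary screen at 18.75 µM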
KKLEB tox: cytotoxicity in KKLEB CF airway cells, primary screen, cytotoxicity control for CF NF-kB inhibitor project, cell-based, uHTS, fluorescence assay plates. KKLEB CF airway cells viability, ATPlite luminescence, overnight; active compounds read low; cells stimulated with P. aeruginosa culture filtrate. activity change (cytotoxicity), % at 5 µM. actives 0.36% (n = 360,000). AID 602141, 2011;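 active = corrected activity change at or below -50% at 5 µM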
CF NFkB block: inhibitors of PAF-induced NF-kB signaling, primary screen, cell-based, GFP fluorescence, uHTS | actives 0.86% (n = 360,000) | AID 588850, 2011 | inhibition, % at 5 µM | KKLEB NF-kB-GFP reporter, GFP fluorescence overnight;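 active = at least 50% inhibition at 5 µM, scaled per plate between neutral and stimulator controls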;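 note: PAF is a Pseudomonas aeruginosa culture filtrate used as stimulus; plate controls were PAF-stimulated DMSO wells for no effect and unstimulated DMSO wells for full effect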
Peg3 prom inh-2: Peg3 promoter reporter inhibitors, retest, confirmation, cell-based, HeLa, luciferase reporter, single concentration; AID 602417, 2012; shares compounds with Peg3 prom inh-1; inhibition, % at 20 µM; HeLa PEG-Prom luciferase reporter, luminescence, overnight; actives 84% (n = 1,300);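 active = at 20 µM dose, 40% or more inhibition averaged across four replicates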
Active calls of the source: *; ? = inconclusive; . = not tested or not shown. An excerpt weighted towards active compounds, which were near 3.1% of everything screened.

SMILES	TRPM1 prom inh	Peg3 prom inh-1	ABHD5 PLIN5 PPI	HIF-2a block	KKLEB tox	CF NFkB block	Peg3 prom inh-2
CC(=O)OCCC(NS(=O)(=O)OCC(Cl)(Cl)Cl)c1ccccc1 (centres undefined)	-1.7	7.1	12.3	12.4	-6.9	15.4	.
CCOC(=O)Cn1c2ccc(OC)cc2c2nc3ccccc3nc21	26.8	87.9*	6.4	16.0	-45.5	25.6	33.2
CCCn1c(=N)n(CC(=O)c2ccc(Cl)cc2)c2ccccc21	15.5	65.8*	-3.1	6.6	-6.3	-10.9	60.1*
CO/N=C/NC(=O)N1OC[C@@H]2COc3ccc4ccccc4c3[C@@H]21	-7.8	13.0	4.7	17.0	4.2	8.8	.
COc1ccc(C2c3ccc4ccccc4c3Oc3ncn(CCO)c(=N)c32)cc1OC (centres undefined)	-11.1	59.8*	-5.3	10.7	-4.9	39.1	81.9*
COc1ccc(CNC(=O)C(c2ccncc2)N(C(=O)Cc2cccs2)c2ccccc2)cc1 (centres undefined)	20.4	3.6	1.7	15.5	13.2	-8.1	.
Cc1c(C(=O)N2CCN(c3ccc(F)cc3)CC2)sc2ncnc(N3CCN(c4ccccn4)CC3)c12	36.3	50.2*	15.3	6.1	-2.9	5.0	87.1*
COc1ccccc1NC(=O)Nc1nc(C(N)CCc2ccccc2)cs1 (centres undefined)	.	88.2*	-1.6	4.5	-9.7	-3.1	95.1*
CCOC(=O)N1CCN(C(=O)c2ccc3c(=O)n(Cc4ccc(Cl)cc4)c(=S)[nH]c3c2)CC1	-7.4	25.8	-6.5	7.4	-8.1	-17.2	.
O=C(O)COc1ccccc1/C=N/NC(=O)c1cc(-c2ccc(Cl)cc2)nc2ccccc12	-4.9	-3.6	-4.7	-1.7	-1.2	0.8	.
O=C(Cc1csc(Nc2nc(=S)[nH]c3ccccc23)n1)NCc1ccccc1Cl	31.4	50.9*	4.3	-3.4	-14.5	14.9	44.4*
CC(=O)NC(c1ccc(C)cc1)c1cc(Cl)c2cccnc2c1O (centres undefined)	43.5	65.3*	-0.5	25.6	2.7	-13.3	56.4*
CN(CCN1CCc2ccccc2C1)Cc1nc(Cc2ccccc2F)no1	8.4	7.7	2.2	14.2	7.8	-9.6	.
O=[N+]([O-])c1ccc(CS(=O)c2ccccc2)cc1 (centres undefined)	-7.0	1.3	-12.3	-15.3	5.3	-1.1	.
COc1ccc(C2c3ccc4ccccc4c3Oc3ncn(CCCO)c(=N)c32)cc1 (centres undefined)	15.9	65.1*	-5.6	-3.7	-15.8	17.8	86.2*
COc1ccc(C2C(C#N)=C(N)Oc3cc(O)ccc32)cc1 (centres undefined)	9.4	11.8	-0.8	-4.1	-6.5	15.1	.
CCOC(=O)Cn1c(=NC(=O)c2cc(-c3cccs3)nc3ccccc23)sc2cc(S(N)(=O)=O)ccc21	-7.6	43.9	8.8	34.8	-30.7	23.0	.
COc1ccc2sc(N(CCCN(C)C)C(=O)c3ccc(S(=O)(=O)N4CCCc5ccccc54)cc3)nc2c1	77.2*	84.2*	11.0	-49.6	-15.4	5.3	95.8*
CC(=O)c1ccc(OCC(O)CN2CCN(CCN3C(=O)c4cccc5cccc(c45)C3=O)CC2)cc1 (centres undefined)	-3.3	50.0*	-3.8	11.6	-2.4	-27.0	.
CCCn1nnc(NC(=O)/C=C/c2ccco2)n1	-10.5	-11.7	-4.1	-25.6	-1.9	-15.2	.
COc1cccc(-c2cc(C(=O)NCc3cccs3)no2)c1	-124.3	-351.3	0.0	-347.4	-10.2	2.6	.
CCN(C[C@H]1N[C@@](Cc2ccccc2)(C(=O)OC)[C@H]2C(=O)N(C)C(=O)[C@@H]12)C(=O)Nc1ccc(Cl)cc1	-5.6	6.0	-9.2	-1.3	-7.7	10.8	.
CCC(=O)NC(c1cccs1)c1cc([N+](=O)[O-])c2cccnc2c1O (centres undefined)	0.0	52.7*	-6.0	5.1	-5.1	25.8	53.5*
CN(Cc1cccc(C(F)(F)F)c1)C(=O)C1CCC(=O)N(CC2CCCCC2)C1 (centres undefined)	-0.6	-2.3	-0.1	-22.8	-16.3	-1.9	.
Cc1csc(NC(=O)c2ccc(N3CCCC3=O)cc2)n1	42.6	64.1*	3.0	33.3	0.8	19.7	46.3*
SMILES	TRPM1 prom inh	Peg3 prom inh-1	ABHD5 PLIN5 PPI	HIF-2a block	KKLEB tox	CF NFkB block	Peg3 prom inh-2
Cc1ccc(-n2[nH]c(=O)c(-c3ccccn3)c2C)cc1	83.3*	73.5*	2.8	73.0*	-6.8	-7.1	59.2*
Cc1ccc(S(=O)(=O)N2CCCCC2)cc1NC(=O)Cn1cc(C(F)(F)F)ccc1=O	2.0	-2.4	-9.2	-1.4	14.3	-12.8	.
CC(=O)c1ccc(OCCCC(=O)Nc2nnc(C3CC3)s2)cc1	-6.3	-9.6	1.3	10.1	-21.3	-1.5	.
Fc1ccc(Nc2nc(-c3ccncc3)nc3ccccc23)cc1F	-16.9	54.3*	-6.1	9.9	-8.7	-20.6	33.3
O=C(CCSc1nc2ccccc2s1)N/N=C/c1c(O)ccc2ccccc12	41.4	53.8*	-5.8	15.1	1.3	10.3	59.1*
CCCCC(=O)NC(c1ccccc1Cl)c1ccc2cccnc2c1O (centres undefined)	70.9*	57.6*	9.6	12.6	-10.9	2.2	64.9*
Cc1[nH]n(-c2ccccc2)c(=O)c1N=Nc1ccc2c(c1)OCCO2	-69.0	-290.9	-0.5	-311.1	-1.0	-2.0	.
O=C(c1ccoc1)N1CCN(c2cc(-c3ccccc3)nc3cc(-c4ccccc4)nn23)CC1	.	68.4*	6.4	-19.2	3.5	1.2	70.0*
Cc1sc2ncnc(N3CCC(C(=O)N(C)CC(=O)Nc4cccc(F)c4)CC3)c2c1C	.	33.9	0.5	10.9	-8.4	40.1	.
NC(=O)C1CCN(C2=C(Cl)C(=O)c3ccccc3C2=O)CC1	88.2*	73.4*	-44.1	94.2*	1.4	11.4	97.9*
Cc1ccc2c(c1)COc1c3ccc(C(=O)O)cc3nn1-2	69.7*	88.8*	0.5	83.2*	-0.1	-6.3	36.1
CC(=O)NC(c1ccc(C(C)C)cc1)c1ccc2cccnc2c1O (centres undefined)	?	56.7*	16.2	11.9	5.2	-8.0	69.9*
COc1ccccc1/C=N/NC(=O)C(=O)NCc1cccnc1	17.2	8.4	-1.4	27.1	5.0	-2.1	.
C=CCC[C@@H](Cc1ccc(F)cc1)C(=O)OC[C@@H](Cc1c[nH]c2ccccc12)NC(=O)[C@H](CC=C)CC(=O)N[C@H](CO)Cc1ccccc1	49.5	51.7*	9.5	-7.6	-25.0	42.2	38.0
